# Only some compounds are listed: those with a hit (about 4.1% of all), similar ones and a draw of the others.
# hgDAF-12 ag: agonists of H. glycines DAF-12 nuclear receptor; activation, % at 6.8 µM; 370,000 tested, 1.8% active; HEK293 GAL4-hgDAF12 UAS-luciferase reporter, agonist luminescence; normalized to butyrate control;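 active means activation above a cutoff set at the mean of all screened compounds plus 3 SD, cut at about 10% in these data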
# DAX1 inh-1: DAX1 (NR0B1) inhibition, primary screen | HEK293T StAR-luciferase reporter, SF-1/DAX-1 repression relief | inhibition, % at 6.8 µM | 370,000 tested, 1.1% active;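 active means inhibition above the mean over all tested compounds plus 3 SD, cut at about 3.6% in these data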;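 further: higher inhibition means more luminescence from relief of DAX-1 repression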
# DAX1 inh-2: NR0B1 (DAX1) inhibition. AID 504766. 340,000 tested, 0.99% active. HEK293 Gal4-DAX1 luciferase reporter, luminescence. inhibition, % at 6.75 µM. P51843;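 active means inhibition above the mean over all tested compounds plus 3 SD, cut at about 4.2% in these data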;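 further: inhibition shows as a rise in luminescence from relieved DAX1 repression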
# Target sequence (P51843 207-470 limits assumed): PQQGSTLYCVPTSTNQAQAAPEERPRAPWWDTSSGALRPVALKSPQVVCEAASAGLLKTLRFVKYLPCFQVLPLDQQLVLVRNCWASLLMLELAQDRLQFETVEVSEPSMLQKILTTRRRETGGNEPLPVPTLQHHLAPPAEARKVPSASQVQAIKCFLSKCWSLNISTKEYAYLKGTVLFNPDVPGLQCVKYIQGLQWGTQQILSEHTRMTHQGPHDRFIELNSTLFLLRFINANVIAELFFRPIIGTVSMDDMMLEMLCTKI
# ssDAF-12 act: activates DAF-12 receptor from parasite S. stercoralis. HEK293 ssDAF-12/GRIP1 lit1-tk-luc reporter, luminescence; % of 3 µM dafachronic acid response. activation, % at 6.8 µM. 370,000 tested, 1% active;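 active means activation above the mean over all tested compounds plus 3 SD, cut at about 0.9% in these data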
# hcDAF-12 act: H. contortus DAF-12 activation, primary screen; 370,000 tested, 1.4% active; AID 652067; activation, % at 6.8 µM; HEK293 hcDAF-12 lit1-tk-luc reporter, luminescence; 0% DMSO, 100% Δ7-dafachronic acid;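 active means activation above the mean of all tested compounds plus 3 SD, cut at about 5.5% in these data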
# DAX1 conf: confirmation of human DAX1 (NR0B1) inhibitors | shares compounds with DAX1 inh-1 | AID 652134 | HEK293T StAR-promoter luciferase reporter, SF-1/DAX-1 repression | 2,400 tested, 87% active | inhibition, % at 6.8 µM;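 active means inhibition above the average of every tested compound plus 3 SD, cut at about 3.8% in these data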;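 further: active compounds raise luminescence by relieving repression of the StAR reporter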
# SF1 AF2mut Luc: nonselective inhibitor or artifact in SF-1 mutant DAX1 counter-screen | shares compounds with DAX1 inh-1 | HEK293 StAR-luciferase, SF-1 AF2 mutant, luminescence | inhibition, % at 6.8 µM | 2,400 tested, 78% active;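 active means inhibition above the mean of all tested compounds plus 3 SD, cut at about 3% in these data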
# LXRb hcDAF ctr: activates human LXR-beta, counter-screen for hcDAF-12 agonists; shares compounds with hcDAF-12 act; HEK293 Gal4-LXR tk-luc reporter, luminescence, 24 h; normalized: DMSO 0%, positive control 100%; activation, % at 6.8 µM; 3,400 tested, under 10 active; AID 743027;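 active means mean percent activation of the reporter above a cutoff set as the average over tested compounds plus their standard deviation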
# hcDAF12 ag: hcDAF-12 agonism, confirmation assay; shares compounds with hcDAF-12 act; 3,400 tested, 61% active; HEK293 hcDAF-12 lit1-tk-luc reporter, luminescence; % of Δ7-dafachronic acid response; activation, % at 6.8 µM;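 active means mean activation across triplicate tests above the threshold derived from the earlier primary screen, cut at about 5.5% in these data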
# hgDAF12 ag: confirmation of H. glycines DAF-12 agonists; shares compounds with hgDAF-12 ag; HEK293 GAL4-hgDAF12 luciferase reporter, agonist mode; percent of butyrate response; activation, % at 6.8 µM; 3,300 tested, 80% active; AID 743050;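 active means mean activation over triplicate wells above the hit cutoff derived from the earlier primary screen, cut at about 11% in these data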
# LXRb DAF12 ctr: LXR-beta agonism as DAF-12 counter-screen. HEK293 Gal4-LXR luciferase reporter, 24 h. activation, % at 6.8 µM. shares compounds with hgDAF-12 ag. AID 743051. 3,300 tested, under 10 active;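 active means mean activation of the triplicate above a set limit carried over from the primary screen, none filed active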
# Hits are given with their value; 0 = inactive; - = no result shown.
SMILES,hgDAF-12 ag,DAX1 inh-1,DAX1 inh-2,ssDAF-12 act,hcDAF-12 act,DAX1 conf,SF1 AF2mut Luc,hgDAF12 ag,LXRb DAF12 ctr,others
CCC(CO)Nc1ccn2nc(-c3ccccc3)cc2n1 (stereo not drawn),18,9.5,-,0,0,8.9,7.2,16,0,
CCOC(=O)[C@]12CCCCC/C=C\1N(CCc1ccc(Cl)cc1)C(=O)[C@H]2CC(=O)NCc1cccs1,0,0,-,0,0,-,-,-,-,
CC(C)c1ccc(/C=C/c2ccc(=O)n(C)n2)cc1,19,5.3,0,0,6.4,6.7,3.4,14,0,
CCCc1cc(C(=O)Nc2ccc(C)cc2)no1,17,5.2,0,0,6.2,8.7,7.3,13,0,
CC(=O)Nc1ccc(C(=O)NN2C(=O)NC3(CCCCC3)C2=O)cc1,0,0,0,0,0,-,-,-,-,
CC(C)C[C@@H]1COc2cc(N3CCCC3)ccc2S(=O)(=O)N1,0,0,-,0,0,-,-,-,-,
Cc1nn2cc(-c3ccccc3)nc2s1,14.2,5.7,0,0,0,10.3,7.5,15.0,0,
CCC(C)(C)C(=O)N1CCC(C(=O)NC2CCCc3ccccc32)CC1 (stereo not drawn),0,0,-,0,0,-,-,-,-,
Cn1cccc1C(=O)N1CCN(S(=O)(=O)c2ccc(C(C)(C)C)cc2)CC1,0,0,-,0,0,-,-,-,-,
CCCCc1c(-c2ccccc2OC)ncn1Cc1cccc(F)c1F,0,0,-,0,0,-,-,-,-,
CC1CCN(c2nc3ccc(C(=O)NCCCN4CCCCC4C)cc3s2)CC1 (stereo not drawn),15,7.2,0,1.6,0,12,7.1,15,0,
COc1ccccc1NC(=O)CSc1nnc(-c2ccc(C)cc2)o1,14,6.3,0,0,0,15,8.3,17,0,
COc1cc(SC)ccc1C(=O)Nc1ccc2c(c1)OCO2,20,7.8,9.4,1.4,8.9,9.7,6.2,16,0,LXRb hcDAF ctr=0;hcDAF12 ag=6.3
CC(/C=N/Nc1nc2ccccc2[nH]1)=C\c1ccccc1,21,6.9,0,1.5,8.8,18,7.0,23,0,LXRb hcDAF ctr=0;hcDAF12 ag=6.6
Nc1c2c(nc3sc4c(c13)CCCCC4)CCCCC2,16,5.0,0,0,5.8,8.7,3.5,16,0,
O=C(O)c1ccc(N/N=C/C=C/c2ccccc2)cc1,15,6.3,0,0,0,11,5.8,15,0,
CCCCSc1ncnc2c1ncn2C1CCCCO1 (stereo not drawn),16.7,5.4,5.9,0,0,10.7,6.0,16.2,0,
N#Cc1ccc(OCC(=O)OCC(=O)Nc2ccc(N3CCOCC3)cc2)cc1,0,0,0,0,0,-,-,-,-,
CC(=O)Nc1nc(C2COc3ccccc3O2)cs1 (stereo not drawn),14,5.8,0,0,6.7,11,5.1,15,0,LXRb hcDAF ctr=0;hcDAF12 ag=6.1
Nc1cccc(-c2cn3cc(C(F)(F)F)cc(Cl)c3n2)c1,13.7,5.3,0,2.1,11.8,12.8,7.6,17.8,0,LXRb hcDAF ctr=0;hcDAF12 ag=9.1
CC1Cc2ccccc2N1C(=O)COC(=O)/C=C/c1ccc(F)cc1 (stereo not drawn),0,0,0,0,0,-,-,-,-,
COc1ccc(-n2c(SCC(=O)Nc3ccc(Oc4ccccc4)cc3)nnc2-c2ccc(C)cc2)cc1,0,0,-,0,0,-,-,-,-,
COc1ccc(-c2nnc(SCc3c(F)cccc3F)n2N)cc1,13.5,7.5,-,0,0,14.2,6.2,15.1,0,

# Screening data from PubChem BioAssay.
